Compound activity (PubChem BioAssay)
Compounds with a hit are over-represented: about 3.9% of the library has one in this group of screens.
GALC G270D up = A Novel Cell-Based Assay to Identify Small Molecules for B -Galactocerebrosidase | Potency, µM (series often up to 57.5 µM), hits mostly activators | 145M-Twi-hGALC-G270D cells (Twitcher mouse brain line with human GALC G270D), HMU-beta-Gal fluorescence, 48 h | hit rate 0.1% among 45,000 | AID 1159614, 2016 | P54803; further: nearly all actives have a fitted effect of over 65% in size
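Mutant human GALC (G270D), stably expressed in a Twitcher mouse brain cell line lacking endogenous GALC, is measured in live-treated cells via 6-hexadecanoylamino-4-methylumbelliferyl-β-galactoside hydrolysis (0.1 mM final, pH 5.2) with fluorescent detection.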
p53null 39C tox = qHTS Screen for Compounds that Selectively Target Cancer Cells with p53 Mutations: Cytotoxicity of p53 Null Cells at the Nonpermissive Temperature; H1299 p53-null (neo) cells, 39C, ATPlite viability, 24 h; Potency, µM (series often up to 46.1 µM), actives largely listed as cytotoxic; hit rate 0.97% among 55,000; AID 904, 2007; further: nearly all actives have a fitted effect of over 50% in size
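Luminescent ATP signal reported cell survival after H1299 lines (neo, p53 null; or p53 A138V) received up to 46 uM compound and 24 hr incubation at 39C.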
NTMT1 inh = Primary qHTS for Inhibitors of N-terminal methyltransferase 1 (NTMT1): MTaseGlo Assay; NTMT1 MTase-Glo SAH luminescence, purified enzyme; Potency, µM (top dose mostly 114 µM), usual class: inhibitors; AID 1645870, 2021; N-terminal Xaa-Pro-Lys N-methyltransferase 1 (Homo sapiens), Q9BV86; hit rate 2.5% among 59,000; further: nearly all actives have a fitted effect of over 65% in size
Target sequence (Q9BV86 whole entry, looked up): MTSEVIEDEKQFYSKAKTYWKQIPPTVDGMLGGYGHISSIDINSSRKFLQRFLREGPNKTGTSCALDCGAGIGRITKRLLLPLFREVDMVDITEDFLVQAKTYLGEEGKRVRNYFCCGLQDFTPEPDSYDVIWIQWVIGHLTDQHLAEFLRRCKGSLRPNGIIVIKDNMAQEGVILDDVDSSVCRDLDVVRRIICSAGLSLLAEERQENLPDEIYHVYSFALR
GPR32 ag = qHTS for Agonists of Human Resolvin D1 Receptor DRV1 | Probable G-protein coupled receptor 32 (Homo sapiens), O75388 | CHO-K1 GPR32 beta-arrestin PathHunter luminescence, 90 min; zero percent set by DMSO-only wells | hit rate 2.5% among 48,000 | activation, % at 76.9 µM | AID 1346428, 2018;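 active means activation of at least 60% and not above a set upper limit, about 1 call in 100 departs from these limits; inconclusive means activation of 40% to 60%, or above that upper limit; inactive means activation under 40%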
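PathHunter enzyme-fragment complementation, CHO-K1 GPR32 stable line; 2,500 cells/well, overnight attach; cpd 90 min 37 °C 5% CO2; detection reagent 1 h RT; chemiluminescence. DMSO = EC0.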
p53null 32C tox = qHTS Screen for Compounds that Selectively Target Cancer Cells with p53 Mutations: Cytotoxicity of p53 Null Cells at the Permissive Temperature; AID 903, 2007; hit rate 0.62% among 55,000; H1299-neo p53 null cells, ATP luminescence, 24 h, 32C; Potency, µM (highest dose often 46.1 µM), usual class: cytotoxic; further: nearly all actives have a fitted effect of over 55% in size
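H1299-neo, 600 cells/well; overnight 37C; cpd up to 46 uM, 24 h at 32C; ATPlite luminescence after 20 min RT; normalized to DMSO (0%) and tamoxifen 100 uM (100% kill); Hill-fit AC50.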
FH mod = Identification of activators of human fumarate hydratase by quantitative high-throughput screening; FH coupled MDH/diaphorase resazurin fluorescence, 15 min; Potency, µM (doses to about 79.9 µM), actives largely listed as inhibitors; hit rate 0.22% among 54,000; further: the screen sought activators but most active calls are inhibition curves; nearly all actives have a fitted effect of over 45% in size
Sfp PPTase inh = qHTS Assay for Inhibitos of Bacillus subtilis Sfp phosphopantetheinyl transferase (PPTase): Chemistry Optimization Followup; AID 540350, 2011; hit rate 78% among 230; Potency, µM (highest dose often 114 µM), most hits filed as inhibitors; shares compounds with NTMT1 inh; purified Sfp PPTase enzyme activity, qHTS
Bsub HM489 growth = qHTS for Inhibitos of Bacillus subtilis Sfp phosphopantetheinyl transferase (PPTase): Chemistry Optimization Followup in B. Subtilis HM489. shares compounds with NTMT1 inh. B. subtilis HM489 (acpS-) growth, BacTiter-Glo, 5 h. Potency, µM (top dose mostly 114 µM), most hits filed as inhibitors. hit rate 50% among 220. AID 540353, 2011
Sfp gel opt = Gel-Based Assay for Inhibitos of Bacillus subtilis Sfp phosphopantetheinyl transferase (PPTase): Chemistry Optimization Followup; Potency, µM (top dose mostly 250 µM), hits mostly inhibitors; shares compounds with NTMT1 inh; hit rate 54% among 220; purified Sfp PPTase, gel-based product detection
Sfp SAR2 = qHTS Assay for Inhibitors of Bacillus subtilis Sfp phosphopantetheinyl transferase (PPTase): SAR Round 2. shares compounds with NTMT1 inh. purified Sfp enzyme, PPTase activity, qHTS. Potency, µM (series often up to 57.1 µM), hits mostly inhibitors. hit rate 87% among 230. AID 602370, 2012
HSD17B4 inh = Extended Characterization of HPGD Inhibitors: Counterscreen Against HSD17b4 | purified HSD17B4, estradiol/NAD+, NADH fluorescence | shares compounds with NTMT1 inh | hit rate 10% among 230 | Potency, µM (series often up to 57.1 µM), actives largely listed as inhibitors | AID 743187, 2013
ALDH1A1 counter = Extended Characterization of HPGD Inhibitors: Counterscreen Against ALDH1A1 | shares compounds with NTMT1 inh | recombinant ALDH1A1, NADH fluorescence, propionaldehyde/NAD+ | Potency, µM (series often up to 57.1 µM), actives largely listed as inhibitors | hit rate 93% among 230 | AID 743195, 2013
NNMT counter = Counterscreen qHTS for Inhibitors of N-terminal methyltransferase 1 (NTMT1): NNMT MTaseGlo assay. hit rate 10% among 120. NNMT MTase-Glo luminescence, SAH detection. Potency, µM (top dose mostly 57.1 µM), hits mostly inhibitors. shares compounds with NTMT1 inh
Target sequence (P40261 whole entry, looked up): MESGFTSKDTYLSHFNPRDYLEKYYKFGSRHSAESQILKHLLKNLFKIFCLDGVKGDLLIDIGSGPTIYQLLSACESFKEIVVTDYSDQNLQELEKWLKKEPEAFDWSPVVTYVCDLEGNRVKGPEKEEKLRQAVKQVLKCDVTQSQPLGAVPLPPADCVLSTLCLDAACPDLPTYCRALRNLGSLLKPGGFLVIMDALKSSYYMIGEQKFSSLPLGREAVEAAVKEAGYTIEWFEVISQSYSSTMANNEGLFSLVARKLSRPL
Large screens that a line does not name were inactive (follow-up assays come after a bar, where shown). Unless noted, the call rests on the fitted dose curve; in most records, active means well fitted curve in the direction sought with a large enough effect; inconclusive means small, poorly fitted or top-dose-only effect, or another doubt; inactive means no such curve, though single readings can be large; an effect the other way counts as inactive or inconclusive.

Cc1ccnc(NC(=S)N2CCN(c3ccc(N)cc3)CC2)c1	NTMT1 inh inconclusive (no result: GALC G270D up, p53null 39C tox, GPR32 ag, p53null 32C tox, FH mod) | Sfp PPTase inh inconclusive | Bsub HM489 growth inconclusive | Sfp gel opt inactive | Sfp SAR2 10µM | HSD17B4 inh inconclusive | ALDH1A1 counter 9.6µM
COc1cccc(OCCCN)c1-c1cc(Nc2cnc(C#N)cn2)n[nH]1	NTMT1 inh 8.9µM (no result: GALC G270D up, p53null 39C tox, GPR32 ag, p53null 32C tox) | NNMT counter inactive
Cc1cc(C)nc(NC(=S)N2CCN(c3ccc(NS(C)(=O)=O)nn3)CC2)c1	none (no result: GALC G270D up, p53null 39C tox, GPR32 ag, p53null 32C tox, FH mod) | Sfp PPTase inh inconclusive | Bsub HM489 growth inactive | Sfp gel opt inconclusive | Sfp SAR2 4.6µM | HSD17B4 inh inactive | ALDH1A1 counter 24µM
COc1ccc(N2CCN(C(=S)Nc3cc(C)ccn3)CC2)cc1	NTMT1 inh 50µM (no result: GALC G270D up, p53null 39C tox, GPR32 ag, p53null 32C tox, FH mod) | Sfp PPTase inh 12µM | Bsub HM489 growth 33µM | Sfp gel opt inactive | Sfp SAR2 10µM | HSD17B4 inh inactive | ALDH1A1 counter 6.8µM
Cc1cc(C)nc(NC(=S)N2CCN(c3ccc(N4CCCC4)nn3)CC2)c1	NTMT1 inh inconclusive (no result: GALC G270D up, p53null 39C tox, GPR32 ag, p53null 32C tox, FH mod) | Sfp PPTase inh inconclusive | Bsub HM489 growth inconclusive | Sfp gel opt 13µM | Sfp SAR2 5.8µM | HSD17B4 inh 27µM | ALDH1A1 counter 19µM
O=C(O)c1cc(-c2c(-c3ccccc3)nn3ccccc23)n[nH]c1=O	none (no result: GALC G270D up, p53null 39C tox, GPR32 ag, p53null 32C tox)
Nc1[nH]nc2nnc(-c3c(-c4ccccc4)nn4ccccc34)cc12	NTMT1 inh 8.9µM (no result: GALC G270D up, p53null 39C tox, GPR32 ag, p53null 32C tox) | NNMT counter 11µM
COC(=O)CCC1(C)C(C(C)(C)O)C(O)CC2(C)Oc3c(C)c4c(c(OC)c3CC21)C(=O)OC4 (stereo not drawn)	none (no result: GALC G270D up, p53null 39C tox, GPR32 ag, p53null 32C tox)
